Screening results deposited in PubChem by several laboratories.
Compounds with a hit are over-represented: about 3.8% of the library has one in this group of screens.
FGF22 binding: binders of recombinant human FGF22 by thermal shift. activity (Tm shift, normalised), % at 9.99 µM. SYPRO orange fluorescence; percent of sucrose octasulfate shift, DMSO zero. 340,000 tested, 1.5% active. AID 651658;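 active means mean Tm shift, scaled 0 neutral to 100 positive control, at about 1.3% or above, every replicate too, limit read from the data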
Target sequence (Q9HCT0 whole entry, looked up): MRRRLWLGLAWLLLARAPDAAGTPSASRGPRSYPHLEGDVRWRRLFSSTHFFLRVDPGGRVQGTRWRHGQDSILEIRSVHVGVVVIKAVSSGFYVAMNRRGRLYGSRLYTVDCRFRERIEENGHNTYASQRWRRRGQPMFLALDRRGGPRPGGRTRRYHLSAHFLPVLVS
ADAM17 inh: inhibits human ADAM17 | recombinant ADAM17, EDANS/DABCYL FRET peptide cleavage | P78536 | 370,000 tested, 0.83% active | AID 720648 | inhibition, % at 6.95 µM;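 active means inhibition above the mean of compounds lying between control limits plus 3 SD, set per campaign, cut at about 8.5% in these data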;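 further: 0% = DMSO-only wells as the low control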
proKLK7 act: activators of human kallikrein-7 zymogen | P49862 | purified proKLK7, EDANS-DABCYL substrate fluorescence; 100% is mature enzyme control, 0% vehicle | activation, % at 7 µM | 370,000 tested, 0.9% active | AID 652039;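 active means activation above the mean of all tested compounds plus 3 SD, computed per campaign excluding outliers beyond control limits, cut at about 13% in these data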
Target sequence (P49862 whole entry, looked up): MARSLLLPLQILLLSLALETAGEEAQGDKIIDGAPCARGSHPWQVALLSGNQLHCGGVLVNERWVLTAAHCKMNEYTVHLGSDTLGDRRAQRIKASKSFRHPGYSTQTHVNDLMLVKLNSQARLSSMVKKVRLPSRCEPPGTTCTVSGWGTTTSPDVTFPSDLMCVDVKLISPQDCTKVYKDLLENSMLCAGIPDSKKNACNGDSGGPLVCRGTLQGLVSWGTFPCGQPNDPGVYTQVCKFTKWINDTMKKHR
ADAM10 inh: inhibits human ADAM10; O14672; recombinant ADAM10, EDANS/DABCYL FRET peptide cleavage, 3 h; inhibition, % at 7 µM; 370,000 tested, 0.62% active; AID 720582;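 active means inhibition above a per-campaign cutoff equal to the mean of compounds falling between control-based bounds plus 3 SD, cut at about 20% in these data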;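 further: 0% = DMSO wells while the 100% control is not disclosed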
Ecoli rRNA inh: selective bacterial rRNA inhibition in E. coli. AID 720706. 350,000 tested, 1.6% active. E. coli WT GFP vs humanized-ribosome RFP mutants, fluorescence, 24 h; stronger effect = lower value; DMSO median 0, no signal -100. GFP signal change (wild-type ribosome), % (no concentration beside the values);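 active means significant combined selectivity score with lowered wild-type GFP, culture density cut under 30%, mutant RFP and density less affected; inactive means any of these conditions unmet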
KLK7 act conf: proKLK7 activation, confirmation. activation, % at 7 µM. purified proKLK7, EDANS-DABCYL substrate fluorescence; scaled: vehicle 0, mature enzyme 100. AID 686949. 3,200 tested, 68% active. shares compounds with proKLK7 act;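 active means activation, as change over the incubation, above the mean of all tested compounds plus 3 SD, cut at about 13% in these data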
EDANS-DABCYL int: fluorescence interference counter-screen for KLK7 activators | shares compounds with proKLK7 act | EDANS-DABCYL substrate fluorescence interference, no enzyme, 4 h; solvent 0%, active enzyme control 100% | activation, % at 7 µM | 3,200 tested, 80% active;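 active means activation above the all-compound mean plus 3 SD, ignoring values outside control-based bounds, cut at about 4.8% in these data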;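 further: value is the 4 h activation minus the activation read at time zero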
EDANS interf: counter-screen for kallikrein-7 activators: EDANS-DABCYL interference, dose response | shares compounds with proKLK7 act | EDANS-DABCYL peptide fluorescence interference, no enzyme | EC50, µM | 250 tested, 20% active | AID 720493;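 active means compounds that raise the fluorescence signal in this interference counterscreen, with EC50 at or below 10 µM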;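 further: intact quenched peptide substrate alone read at 355 nm excitation and 520 nm emission; signal is fluorescence gain from T0 to T4 after four hours at room temperature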
* hit, by the source's call.

For C[C@@H]1CN([C@@H](C)CO)C(=O)c2cccc(NS(=O)(=O)c3ccc(F)cc3)c2O[C@@H]1CN(C)C(=O)Nc1ccccc1 the results were FGF22 binding 0.1 and Ecoli rRNA inh -2.2.
C[C@@H]1CN([C@H](C)CO)C(=O)c2cc(N(C)C)ccc2O[C@@H](C)CCCCO[C@@H]1CN(C)Cc1ccc(C(=O)Nc2ccccc2N)cc1 was read as Ecoli rRNA inh 1.4.
For Cc1coc2c1c(C)cc1oc(=O)c(CC(=O)N[C@@H](C)C(=O)O)c(C)c12 the results were FGF22 binding -0.3, ADAM17 inh -375.4, proKLK7 act 28.9*, ADAM10 inh inactive, Ecoli rRNA inh 5.8, KLK7 act conf 23.7* and EDANS-DABCYL int 27.0*.
COc1ccc(-c2ccc3nnc(SCC(=O)NCC4CCCO4)n3n2)cc1 (stereo unspecified) was read as FGF22 binding 0.0, ADAM17 inh -137.3, proKLK7 act 22.0*, ADAM10 inh inactive, Ecoli rRNA inh -3.5, KLK7 act conf 31.2*, EDANS-DABCYL int 17.8* and EDANS interf >69.5.
Screening CCOC(=O)NN1C(=O)c2ccccc2NC1c1ccc(OC)c(OC)c1 (stereo unspecified) returned FGF22 binding 43.3*, ADAM17 inh -234.9, proKLK7 act 19.7*, ADAM10 inh inactive, Ecoli rRNA inh 19.1, KLK7 act conf 25.1* and EDANS-DABCYL int 26.4*.
Screening COc1ccc(Nc2oc(COc3ccc(C)cc3)nc2C#N)cc1 returned ADAM17 inh 6.0, proKLK7 act 0.3 and ADAM10 inh 19.7.
For COc1cc(-c2ccc3oc(-c4ccsc4)c(C#CC4(O)CCCCC4)c3c2)cc(OC)c1OC the results were FGF22 binding 0.1, ADAM17 inh -110.4, proKLK7 act 12.8*, ADAM10 inh -328.8, Ecoli rRNA inh -2.0, KLK7 act conf 9.9 and EDANS-DABCYL int 9.6*.
Screening COc1cccc2sc3cc(NCc4ccc(C)o4)ccc3c(=O)c12 returned FGF22 binding -0.2, ADAM17 inh -218.4, proKLK7 act 42.9*, ADAM10 inh inactive, Ecoli rRNA inh -10.0, KLK7 act conf 38.4* and EDANS-DABCYL int 38.9*.
`Cc1nc2nc(-c3ccc(Cl)cc3)cn2nc1C` gave ADAM17 inh -251.9, proKLK7 act 53.1*, ADAM10 inh inactive, KLK7 act conf 74.9* and EDANS-DABCYL int 78.8*.
Screening CCOCCOC(=O)C(C)Oc1ccc(Oc2ncc(Cl)cc2Cl)cc1 (stereo unspecified) returned FGF22 binding -0.1, ADAM17 inh 3.0, proKLK7 act -0.1, ADAM10 inh 3.7 and Ecoli rRNA inh -11.8.
For Nc1c(Cl)cc(Cl)cc1C(=O)OCC(=O)N1CCCC1 the results were ADAM17 inh inactive, proKLK7 act 12.9*, ADAM10 inh inactive, KLK7 act conf 18.4*, EDANS-DABCYL int 14.8* and EDANS interf >69.5.
Screening O=C(C[C@H]1C[C@@H]2c3cc(NC(=O)NC4CCCC4)ccc3O[C@@H]2[C@H](CO)O1)NCc1ccncc1 returned FGF22 binding -0.2 and Ecoli rRNA inh 1.7.
Screening COC(=O)c1cc(=O)c2c(ccc3oc(=O)ccc32)[nH]1 returned FGF22 binding 0.2, ADAM17 inh -129.1, proKLK7 act 171.6*, ADAM10 inh inactive, Ecoli rRNA inh 7.3, KLK7 act conf 220.0* and EDANS-DABCYL int 220.1*.
CCCNC(=O)N(C)C[C@@H]1Oc2ncc(C#CC3(O)CCCC3)cc2C(=O)N([C@H](C)CO)C[C@@H]1C was read as FGF22 binding 0.2 and Ecoli rRNA inh -0.8.
Screening N=C(N)SCc1ccccn1 returned ADAM17 inh -1.8, proKLK7 act 0.2 and ADAM10 inh -1.6.
For Cc1nc(N2CCCCC2C)c2c(C)c(C(=O)Nc3cccc(C(F)(F)F)c3)sc2n1 (stereo unspecified) the results were FGF22 binding 0.2, ADAM17 inh -1.1, proKLK7 act -0.1, ADAM10 inh -7.0 and Ecoli rRNA inh 5.1.
For COCCCn1c(CCC(=O)O)ccc1-c1cccs1 the results were ADAM17 inh -199.4, proKLK7 act 12.7*, ADAM10 inh inactive, KLK7 act conf 6.9 and EDANS-DABCYL int 8.7*.
CCC(NC(=O)Cc1c(C)c2c(cc(C)c3c(C)c(C)oc32)oc1=O)C(=O)O (stereo unspecified) was read as FGF22 binding 0.0, ADAM17 inh -109.1, proKLK7 act 23.4*, ADAM10 inh -323.3, Ecoli rRNA inh -7.4, KLK7 act conf 16.3*, EDANS-DABCYL int 1.1 and EDANS interf >69.5.
CCS(=O)(=O)N1CC2(CN(Cc3ccccc3OC)[C@@H](CO)c3c2c2ccc(OC)cc2n3C)C1 was read as Ecoli rRNA inh -2.9.
N#C/C(=C\c1ccc2c(c1)OCO2)C(=O)NCc1ccco1 was read as FGF22 binding 0.3, ADAM17 inh 0.3, proKLK7 act 0.1, ADAM10 inh -3.7 and Ecoli rRNA inh 7.4.
`Cc1ccc(S(=O)(=O)N(C)C)cc1NC(=O)COC(=O)/C=C/c1ccc2c(c1)OCO2` gave FGF22 binding 42.4, ADAM17 inh -57.3, proKLK7 act 12.3, ADAM10 inh -173.2 and Ecoli rRNA inh 10.1.
`COc1ccc(CN2CC3(C2)CN(Cc2ccc4c(c2)OCO4)[C@@H](CO)c2[nH]c4cc(OC)ccc4c23)cc1` gave Ecoli rRNA inh 4.4.
`O=C(NCCCN1CCCC1)c1ccc2c(c1)N(Cc1ccccc1)CCS2` gave FGF22 binding 0.0, ADAM17 inh -450.2, proKLK7 act 51.0*, ADAM10 inh inactive, Ecoli rRNA inh -13.0, KLK7 act conf -15.7 and EDANS-DABCYL int -13.4.
For Cc1cc(NC(=O)c2noc3c2CCc2ccccc2-3)no1 the results were FGF22 binding -0.1, ADAM17 inh -2.0, proKLK7 act 0.4, ADAM10 inh -1.5 and Ecoli rRNA inh -3.9.
For CCOC(=O)c1cccc(N2C(=O)Nc3ccccc3N2O)c1 the results were ADAM17 inh -2.0, proKLK7 act -0.1 and ADAM10 inh -9.8.
For CC(=O)N(C)C[C@@H]1Oc2cc(C#Cc3cccc(F)c3)ccc2S(=O)(=O)N([C@@H](C)CO)C[C@H]1C the results were FGF22 binding -0.4 and Ecoli rRNA inh -18.8.
For CCN(CC(=O)Nc1c(F)cccc1F)C(=O)CN1C(=O)c2ccccc2C1=O the results were FGF22 binding -0.3, ADAM17 inh 0.0, proKLK7 act 0.3, ADAM10 inh -4.3 and Ecoli rRNA inh 1.7.
